Measured values reported in PubChem BioAssay (NCATS).
Values joined by “and” are separate entries in the source; they are usually repeats but may differ in a detail not shown here. Equal values may be shown once. Inconclusive results are not listed. More than one record can exist for a structure, and the calls need not agree. Active and inactive are the calls of the source. Calls come from the whole dose curve; as a rule, active = well fitted curve in the direction sought with a large enough effect; inconclusive = small, poorly fitted or top-dose-only effect, or another doubt; inactive = no such curve, though single readings can be large; an effect the other way counts as inactive or inconclusive.

Tests used:
[1] = Viability qHTS for spleen associated tyrosine kinase inhibitor (SYKi) naive MV4-11 cells (AID 1963823); conditions: MV4-11 AML viability, CellTiter-Glo luminescence, 72 h; series mostly up to 45 µM; note: nearly all actives have a fitted effect of over 40% in size
Procedure, shortened: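 In this viability screen, compounds acted on SYK inhibitor naive MV4-11 cells for three days (72 hr, 37 C). Remaining viable cells were measured by CellTiter-Glo luminescence following a 10 min room-temperature development.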

[2] = Viability qHTS for spleen associated tyrosine kinase inhibitor (SYKi) drug resistant MV4-11 cells (AID 1963824); conditions: SYKi-resistant MV4-11 viability, CellTiter-Glo, 72 h; series mostly up to 45 µM; note: nearly all actives have a fitted effect of over 35% in size
Procedure, shortened: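 SYK inhibitor-resistant MV4-11 AML cells, 500 per well, added to predispensed compounds and incubated 72 hr at 37 C, 5% CO2. Viability measured by CellTiter-Glo luminescence after 10 min at room temperature.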

[3] = Cellular viability qHTS for adrenocortical cancer (ACC) cell line SW-13 (AID 1963989); conditions: SW-13 ACC cells viability, CellTiter-Glo, 48 h; activity (max response): stronger effect = lower value; note: nearly all actives have a fitted effect of over 65% in size;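 for activity (max response): cells grown in serum-free medium with ITS supplement; % is set by controls: 0 for no effect and ±100 for the full control effect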
Procedure, shortened: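 48 h treatment, SW-13 in ITS/DMEM serum-free; doses up to 46 uM; readout CellTiter-Glo luminescence; curve fit four-parameter logistic.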

[4] = Cellular viability qHTS for adrenocortical cancer (ACC) cell line NCI-H295R (AID 1963990); conditions: CellTiter-Glo ATP luminescence, 48 h; series mostly up to 46.1 µM; note: nearly all actives have a fitted effect of over 60% in size
Procedure, shortened: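 Compound titrations (up to 46 uM final) are applied to NCI-H295R cultures for 48 h at 37C. Viable cell number is estimated by CellTiter-Glo signal, normalised to DMSO and doxorubicin controls.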
Potency is the fitted concentration of half-maximal effect.

Row | Compound | Potency [1] | Potency [2] | Potency [3] | Potency [4] | activity (max response) [3]
1 | CCCCOC(=O)NS(=O)(=O)c1sc(CC(C)C)cc1-c1ccc(Cn2ccnc2)cc1 | 14.8 µM (active) | 14.8 µM (active) | 28.2 µM (active) | 25.1 µM (active) | 
2 | Cc1cnc(NC(=O)c2cc(Oc3cnc(C(=O)N(C)C)nc3)c3cc(C)oc3c2)cn1 | inactive | inactive |  | inactive | -13.9% (inactive)
3 | CCN(c1cc(C#CCN2CCOCC2)cc(C(=O)NCc2c(C)cc(C)[nH]c2=O)c1C)C1CCC(N(C)CCOC)CC1 (stereo not drawn) | inactive | inactive |  | inactive | 7.49% (inactive)
4 | CC(C(=O)O)c1ccc(C(=O)c2ccccc2)s1 (stereo not drawn) | inactive | inactive |  | inactive | -5.09% (inactive)
5 | COc1cc2nccc(Oc3ccc(NC(=O)c4cn(C(C)C)c(=O)n(-c5ccc(F)cc5)c4=O)cc3F)c2cc1OC | 0.186 µM (active) | 0.468 µM (active) |  | inactive | 9.27% (inactive)
6 | CC(Cc1ccccc1)(NC(=O)CN)c1ccccc1 (stereo not drawn) | inactive | inactive |  |  | 8.44% (inactive)
7 | CNCCn1c(=O)c2cc(OC)c(OC)cc2c2cnc3cc4c(cc3c21)OCO4 | 0.0152 µM (active) | 0.0121 µM (active) | 0.0422 µM (active) | 0.596 µM (active) | 
8 | CC(=O)O[C@]1(C(C)=O)CC[C@H]2[C@@H]3C=C(C)C4=CC(=O)CC[C@]4(C)[C@H]3CC[C@@]21C | inactive and 16.6 µM (active) | 14.8 µM (active) |  | inactive | 8.88% (inactive) and -22.2% (inactive)
9 | CCCCCCCC/C=C\CCCCCCCC(=O)NCc1ccc(O)c(OC)c1 | inactive | 0.668 µM (active) | 3.26 µM (active) |  | 
10 | CC(C)(C)c1ccc(O)c(O)c1 | 9.69 µM (active) | 6.11 µM (active) | 10 µM (active) | 8.91 µM (active) | 
11 | CCCOc1ccc2c(c1)CC[C@@H]1[C@@H]2CC[C@]2(C)C(OC)CC[C@@H]12 (stereo partly drawn) | inactive | inactive |  | inactive | 13.8% (inactive)
12 | CC[C@H]1CN2CCc3cc(OC)c(OC)cc3[C@@H]2C[C@@H]1C[C@H]1NCCc2cc(OC)c(OC)cc21 | 106 nM (active) and 83.3 nM (active) | 133 nM (active) and 93.4 nM (active) | 231 nM (active) and 447 nM (active) | 146 nM (active) and 282 nM (active) | 
13 | NC(=O)c1ccccc1Nc1ccnc(Nc2cccc(O)c2)n1 | 0.372 µM (active) | 0.326 µM (active) | 17.8 µM (active) | 12.6 µM (active) | 
14 | CC(C)(O)c1ccccc1CC[C@@H](SCC1(CC(=O)O)CC1)c1cccc(/C=C/c2ccc3ccc(Cl)cc3n2)c1 | inactive | inactive |  | inactive | 11.5% (inactive)
15 | CCS(=O)(=O)N1CCN(c2ccc(Nc3ncc(C(N)=O)c(NC4CC4)n3)cc2)CC1 | 130 nM (active) and 332 nM (active) | 184 nM (active) and 525 nM (active) | 22.4 µM (active) | 10 µM (active) | 
16 | CCC1(c2cnc[nH]2)Cc2ccccc2C1 | inactive | inactive |  | inactive | -4.6% (inactive)
17 | Fc1ccc(-c2csc3ncnc(NCc4ccc5c(c4)OCO5)c23)cc1 | 1.66 µM (active) | 1.66 µM (active) | 15.8 µM (active) | 25.1 µM (active) | 
18 | CN(C)CCOc1ccc(-c2nc(-c3ccc4c(c3)CC/C4=N\O)c(-c3ccncc3)[nH]2)cc1 | 7.42 µM (active) | 5.9 µM (active) | 31.6 µM (active) | 28.2 µM (active) | 
19 | CC(=O)NC(CS)C(=O)O (stereo not drawn) | inactive | inactive |  | inactive | -2.17% (inactive)
20 | O=C(OCC1(COC(=O)c2cccnc2)CCCC(COC(=O)c2cccnc2)(COC(=O)c2cccnc2)C1O)c1cccnc1 | inactive | inactive |  | inactive | 7.27% (inactive)
21 | C/C(=N/NC(=O)c1ccncc1)C(=O)O | inactive | inactive |  | inactive | 7.83% (inactive)
22 | C=CC(=O)Nc1cccc(Nc2nc(Nc3ccc(OCCOC)cc3)ncc2F)c1 | 0.468 µM (active) | 0.651 µM (active) | 15.8 µM (active) | 3.98 µM (active) | 
23 | C=CC(=O)Nc1cccc(Nc2nc(Nc3ccc(Oc4ccnc(C(=O)NC)c4)cc3)ncc2F)c1 | 4.61 µM (active) and 2.63 µM (active) | 5.8 µM (active) and 4.17 µM (active) | 17.8 µM (active) | 17.8 µM (active) | 
24 | CCCCc1ncc(/C=C(\Cc2cccs2)C(=O)O)n1Cc1ccc(C(=O)O)cc1 | inactive | inactive |  | inactive | 6.21% (inactive)
25 | COc1cc(C(=O)O)ccc1NC(=O)[C@@H]1N[C@@H](CC(C)(C)C)[C@](C#N)(c2ccc(Cl)cc2F)[C@H]1c1cccc(Cl)c1F | 6.61 µM (active) | 5.25 µM (active) |  | inactive | 1.9% (inactive)

Row | Compound | Potency [1] | Potency [2] | Potency [3] | Potency [4] | activity (max response) [3]
26 | C=CCNc1c(O)cc2c(O)c1C[C@@H](C)C[C@H](OC)[C@H](O)[C@@H](C)/C=C(/C)[C@H](OC(N)=O)[C@@H](OC)/C=C\C=C(\C)C(=O)N2 | 0.132 µM (active) | 0.417 µM (active) | 3.16 µM (active) | 10 µM (active) | 
27 | O=C(OCCN1CCOCC1)c1cccnc1Nc1cccc(C(F)(F)F)c1 | inactive | inactive |  | inactive | -11.8% (inactive)
28 | NC(=O)C1(N2CCCCC2)CCN(CCCN2c3ccccc3CCc3ccc(Cl)cc32)CC1 | 8.41 µM (active) | 8.41 µM (active) | 20.6 µM (active) | 2.91 µM (active) | 
29 | CN1CCC(c2c(O)cc(O)c3c(=O)cc(-c4ccccc4Cl)oc23)C1CO (stereo not drawn) | 0.742 µM (active) | 0.59 µM (active) | 3.16 µM (active) | 3.16 µM (active) | 
30 | CCN(CC)CCc1nc(-c2ccccc2)no1 | inactive | inactive |  | inactive | -1.01% (inactive)
31 | CN(C)/N=N/c1nc[nH]c1C(N)=O | inactive | inactive |  | inactive | 10.5% (inactive)
32 | Cc1ccc(-c2ccc3ncc4c(c3n2)n(C2CCN(C(=O)[C@H](C)O)CC2)c(=O)n4C)cn1 | 0.0651 µM (active) | 0.058 µM (active) | 0.794 µM (active) | 0.141 µM (active) | 
33 | CC(=O)N1CCC[C@H]1C(=O)N[C@@H](Cc1cnc[nH]1)C(=O)N[C@@H](CO)C(=O)N[C@@H](CS)C(=O)N[C@@H](CC(N)=O)C(N)=O | inactive | inactive |  | inactive | -17.6% (inactive)
34 | CCCCCN(CCCCC)C(=O)C(CCC(=O)O)NC(=O)c1ccc(Cl)c(Cl)c1 (stereo not drawn) | inactive | inactive |  | inactive | 5.36% (inactive)
35 | CC(C)(C(=O)O)c1ccc(C(O)CCCN2CCC(C(O)(c3ccccc3)c3ccccc3)CC2)cc1 (stereo not drawn) | inactive | inactive |  | inactive | -2.55% (inactive)
36 | CC(C)(C)c1ccc(C(=O)CCCN2CCC(OC(c3ccccc3)c3ccccc3)CC2)cc1 | 13.3 µM (active) | 11.9 µM (active) | 13 µM (active) | 5.8 µM (active) | 
37 | NCC1CCN(c2nccc(-c3ccc4ccccc4c3)n2)CC1 | 1.16 µM (active) | 1.16 µM (active) | 22.4 µM (active) | 10 µM (active) | 
38 | COCCOC(=O)N1CCN(S(=O)(=O)c2cc(F)c(Oc3ccc(Cl)cc3)c(F)c2)C(C(=O)NO)C1 (stereo not drawn) | 5.9 µM (active) | 5.9 µM (active) | 5.01 µM (active) | 2.82 µM (active) | 
39 | COc1ccccc1OCC(O)CO (stereo not drawn) | inactive | inactive |  | inactive | 13.4% (inactive)
40 | Cc1cc(OCc2nnc(SC3CCCC3)n2-c2cccnc2)ccc1-c1ccc(S(C)(=O)=O)cc1 | 0.184 µM (active) | 0.116 µM (active) |  | inactive | -6.15% (inactive)
41 | CN(C)CCOc1ccccc1Cc1ccccc1 | inactive | inactive |  | inactive | 9.36% (inactive)
42 | O=C(O)CNC(=O)c1nc(Cl)c2ccccc2c1O | inactive | inactive |  | inactive | 8.31% (inactive)
43 | O=S(=O)(Nc1ccc(-c2cccnc2)c2cccnc12)c1cccc(C(F)(F)F)c1 | 6.61 µM (active) | 5.25 µM (active) | 4.47 µM (active) | 3.98 µM (active) | 
44 | CC1(C)OC2=C(C(=O)c3ccccc3C2=O)[C@H](NCc2ccccc2)[C@@H]1O | 2.63 µM (active) | 2.63 µM (active) | 3.98 µM (active) | 3.16 µM (active) | 
45 | CN(C)C(N)=NC(=N)N | inactive | inactive |  | inactive | 1.52% (inactive)
46 | CCCCOc1cc(C(=O)OCCN(CC)CC)ccc1N | inactive | inactive |  | inactive | -10.3% (inactive)
47 | COc1ccc2c(c1)c1c3n2CCN(C)C3=NCC1 | inactive | inactive |  | inactive | 0.0191% (inactive)
48 | CC[C@]1(O)C[C@@H]2CN(CCc3c([nH]c4ccccc34)[C@@](C(=O)OC)(c3cc4c(cc3OC)N(C)[C@H]3[C@@](O)(C(=O)OC)[C@H](OC(C)=O)[C@]5(CC)C=CCN6CC[C@]43[C@@H]65)C2)C1 | 211 nM (active) and 36.6 nM (active) | inactive and 94.4 nM (active) and 18.4 nM (active) | 25.9 nM (active) and 92 nM (active) | 116 nM (active) and 291 nM (active) | 
49 | O=C(NCc1ccc(S(=O)(=O)c2cccc(C(F)(F)F)c2)cc1)c1cnc2[nH]ncc2c1 | 0.0118 µM (active) | 0.0105 µM (active) | 0.0282 µM (active) | 0.0178 µM (active) | 
50 | C[C@H](CCC(=O)O)[C@H]1CC[C@H]2[C@@H]3[C@@H](O)C[C@@H]4C[C@H](O)CC[C@]4(C)[C@H]3CC[C@]12C | inactive | inactive |  | inactive | -9.5% (inactive)
